# ALDH1A1 block: inhibitors of human aldehyde dehydrogenase 1A1. AID 1030. Purified ALDH1A1, NADH fluorescence, propionaldehyde substrate. 220,000 tested, 7.3% active. Potency, µM (top dose mostly 75.3 µM), without a hit: top-dose activity, negative = inhibition, most hits filed as inhibitors; active = well fitted inhibition curve with a large enough effect, not every such curve was filed as active; inconclusive = small, poorly fitted or top-dose-only effect, or another doubt; inactive = no such curve, though single readings can be large or run the other way;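 also: plate controls were no enzyme wells and a reference inhibitor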
# HPGD inh: inhibitors of human 15-hydroxyprostaglandin dehydrogenase (HPGD); P15428; purified HPGD, NADH fluorescence kinetic, PGE2 substrate; Potency, µM, without a hit: top-dose activity change, negative = inhibition, actives largely listed as inhibitors; 150,000 tested, 4.3% active; active = well fitted inhibition curve with a large enough effect, not every such curve was filed as active; inconclusive = small, poorly fitted or top-dose-only effect, or another doubt; inactive = no such curve, though single readings can be large or run the other way
# Target sequence (P15428 whole entry, looked up): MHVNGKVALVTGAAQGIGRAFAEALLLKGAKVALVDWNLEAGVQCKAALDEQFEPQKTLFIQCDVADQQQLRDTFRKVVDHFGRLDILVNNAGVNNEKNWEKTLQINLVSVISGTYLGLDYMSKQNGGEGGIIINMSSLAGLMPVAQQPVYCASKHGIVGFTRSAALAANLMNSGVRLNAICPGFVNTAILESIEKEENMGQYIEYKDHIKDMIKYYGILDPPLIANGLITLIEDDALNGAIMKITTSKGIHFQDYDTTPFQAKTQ
#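 NADH formation kinetics: reaction with 30 uM PGE2 and 1 mM NAD+ (final), 20 nM enzyme, Tris-HCl pH 8 with Tween 20, after 15 min compound preincubation at room temperature. Fluorescence change, last versus first of five reads.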
# Tau fluor counter: counter-screen for tau fibril formation inhibitors; tau K18 P301L Alexa594 fluorescence, heparin fibrillization; Potency, µM (highest dose often 57.7 µM), for the others: top-dose activity change, negative = decrease; 280,000 tested, 0.93% active; AID 1463; also: nearly all actives have a fitted effect of over 55% in size
#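 Human tau K18 P301L (15 uM unlabeled, 0.24 uM Alexa 594-labeled) in 100 mM sodium acetate pH 7 with 20 uM heparin, 6 hr at 37 C. ThT 30 uM added, 1 hr ambient; Alexa 594 FP and total fluorescence read at 555/632 nm.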
# NPSR antagonist: neuropeptide S receptor (human) antagonism, cAMP. Q6W5P4. Potency, µM (titrated, usually from 38.3 µM), without a hit: at the top dose activity change, negative = inhibition, actives largely listed as inhibitors. CHO-NPSR cells, cAMP TR-FRET, antagonist mode. 220,000 tested, 1% active. AID 1461; also: nearly all actives have a fitted effect of over 50% in size
# Tau fibril FP: inhibitors of human tau fibril formation; P10636; K18 P301L tau heparin fibrillization, Alexa594 FP, 6 h; Potency, µM (highest dose often 57.7 µM), inactives show at the highest dose activity, negative = inhibition, usual class: inhibitors; 280,000 tested, 0.39% active; AID 1468; also: nearly all actives have a fitted effect of over 55% in size
# Target sequence (P10636 561-689 P618L limits assumed): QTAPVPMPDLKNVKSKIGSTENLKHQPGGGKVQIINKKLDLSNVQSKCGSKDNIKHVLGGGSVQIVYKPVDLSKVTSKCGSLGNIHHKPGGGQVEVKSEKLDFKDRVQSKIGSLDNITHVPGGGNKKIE
#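 K18 P301L tau (15 uM unlabeled/0.24 uM Alexa 594-labeled, final) + compound + heparin 20 uM final; 100 mM NaOAc pH 7; 6 hr 37 C; ThT 30 uM final added, 1 hr RT; FP ex 555/em 632 nm.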
# Tau fibril ThT: inhibitors of human tau fibril formation, thioflavin T binding | recombinant tau K18 P301L, heparin-induced fibrillization, ThT fluorescence | Potency, µM (titrated, usually from 57.4 µM), for the others: top-dose activity, negative = inhibition, actives largely listed as inhibitors | 270,000 tested, 2.1% active; also: nearly all actives have a fitted effect of over 55% in size
#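 ThT emission at 510 nm, taken 1 hr after adding 30 uM dye, quantifies aggregates formed when 20 uM heparin acts on human tau K18 P301L for 6 hr at 37 C.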
# Starred values were filed as active, the others as inactive; ? = inconclusive; nt = not tested or not shown; [ ] = remark or other dose. The list is not random: actives were taken first. Their share in the collection is about 9.5%. Unless noted, calls follow the shape of the dose curve; as a rule, active = well fitted curve in the direction sought with a large enough effect; inconclusive = small, poorly fitted or top-dose-only effect, or another doubt; inactive = no such curve, though single readings can be large; an effect the other way counts as inactive or inconclusive. Unless noted, % is scaled to controls: 0 for no effect and ±100 for the full control effect; potency is read from the fitted curve at half-maximal effect.
SMILES,ALDH1A1 block,HPGD inh,Tau fluor counter,NPSR antagonist,Tau fibril FP,Tau fibril ThT
Cc1ccc(C)c2[nH]c(=O)c(CN(CCN3CCOCC3)Cc3nnnn3CC3CCCO3)cc12 (stereo not drawn),?,-15%,0%,5%[46.1 µM],-1%,-6%
O=C(NCc1ccccn1)C1CCN(Cc2cnn(-c3ccccc3)c2-n2cccc2)CC1,25µM*,-14%,-3%,19%[46.1 µM],1%,-8%
CCOC(=O)c1c(-c2ccc(OC)cc2)csc1NC(=O)CCN1C(=O)c2ccccc2C1=O,35µM*,28µM*,-23%,-19%[46.1 µM],-11%,?
Fc1ccc(Nc2nc(SCc3ccccc3F)nc3ccccc23)cc1,nt,nt,?,nt,7.9µM*,?
COc1cccc(NC(=O)Nc2nnc(CC(=O)Nc3ccccc3)s2)c1,nt,nt,?,-10%,13µM*,-3%
O=C(Nc1ccc(F)cc1)NC1CCN(Cc2nnnn2Cc2ccco2)CC1,18µM*,2%,-13%,-3%[46.1 µM],8%,-21%
COC(=O)NC(/C(C(=O)OC)=C(\C)NCc1ccccc1)c1cccc(C)c1 (stereo not drawn),11%[13.5 µM],nt,-7%[11.6 µM],nt,-2%[11.6 µM],-3%[11.5 µM]
COc1ccc(-c2cn(-c3cccc(C)c3)c(=O)[nH]2)cc1OC,?,nt,-14%,3%,-4%,?
O=C(CC1SC2=NCCN2C1=O)Nc1ccc(Br)cc1 (stereo not drawn),3%,-3%,-3%,1%[46.1 µM],-12%,-7%
O=P(CCCCCCCCCP(=O)(c1ccccc1)c1ccccc1)(c1ccccc1)c1ccccc1,?,-3%,-12%,13µM*,1%,?
CCCCCC(=O)NNC1CC(=O)N(c2cccc(OCC)c2)C1=O (stereo not drawn),nt,nt,-11%,?,-5%,-10%
O=C(c1csnn1)N1CCC2(CC1)CCN(c1ncccn1)CC2,4%,-11%,nt,nt,nt,nt
CC(C)N(C(=O)CSc1nn2c(=O)c(C(C)(C)C)nnc2s1)c1ccccc1,22µM*,-20%,2%,-28%[46.1 µM],-4%,-1%
Cc1ccccc1/C(N)=N/OC(=O)N1c2ccccc2Sc2ccccc21,0%,18µM*,?,?,2%,?
CCN(CC)S(=O)(=O)c1cccc(C(=O)N/N=C/c2ccc(OC)c(O)c2)c1,25µM*,-11%,-21%,1%,3%,-11%
O=C(c1ccco1)N1CCN(S(=O)(=O)c2ccccc2[N+](=O)[O-])CC1,?,nt,5%,6%,2%,4%
O=S(=O)(c1cccc(-c2csc(N/N=C/c3ccco3)n2)c1)N1CCOCC1,nt,nt,13µM*[quencher],-26%,10%,14µM*
CC(=O)OCCNc1cc(SCc2ccco2)c2nonc2c1[N+](=O)[O-],?,?,7.9µM*[quencher],-20%,?,7.1µM*
CO/N=C\C(=N\Nc1ccc(OC)cc1)C(=O)c1ccccc1,?,-5%,?,-27%[46.1 µM],-3%,?
NC(=O)C1=C[C@H](C2CCCCC2)C[C@H](OCc2ccc(CO)cc2)O1,?,nt,3%,16%,9%,-4%
COc1ccc(OC)c(Nc2nc(-c3cccs3)cs2)c1,-8%,-23%,16µM*[quencher],-18%[46.1 µM],4%,?
O=C(NCCCN1CCOCC1)c1ccc(CNS(=O)(=O)c2ccc(Br)cc2)cc1,22µM*,-10%,-1%,3%,3%,2%
COc1ccc(N(C)S(=O)(=O)c2cccc(C(=O)Nc3ccc(-n4cnnn4)cc3)c2)cc1,-2%,?,?,?,?,-8%
CCn1c(=O)n(-c2ccc(F)c(Cl)c2)c(=O)c2c3c(sc21)CN(C(C)=O)CC3,nt,nt,-15%,nt,-5%,-7%
O=C(N/N=C(\CC(=O)c1cccs1)C(F)(F)F)c1ccncc1,?,nt,?,-1%,8%,14µM*
SMILES,ALDH1A1 block,HPGD inh,Tau fluor counter,NPSR antagonist,Tau fibril FP,Tau fibril ThT
O=[N+]([O-])c1ccc(S(=O)(=O)Cc2ccccc2)c([N+](=O)[O-])c1,1.3µM*,-15%,nt,nt,nt,nt
Cc1ccc(C(=O)CSc2nnc(CNc3nc(-c4ccccc4)cs3)n2C)cc1,14µM*,-21%,-12%,-17%[46.1 µM],4%,?
CC(=O)c1cccc(NC(=S)NC(=O)Cc2ccccc2)c1,?,nt,-27%,-13%,0%,-9%
O=C(O)CSc1ccc([N+](=O)[O-])cc1[N+](=O)[O-],0%[13.5 µM],-6%,nt,nt,nt,nt
Brc1ccc(-c2nnc3n2CCCCC3)cc1,13µM*,7.1µM*,-2%,-6%[46.1 µM],1%,4%
O=C(O)[C@H]1CC=CC[C@@H]1C(=O)Nc1cccc(O)c1,0%[13.5 µM],-8%,nt,nt,nt,nt
CCN(Cc1ccccc1)S(=O)(=O)c1ccc2c(c1)NC(=O)CC(=O)N2,14µM*,nt,-5%,-26%,-6%,0%
CC1=N/C(=C\c2ccc(OC(C)C)cc2)C(=O)N1c1ccc(C(=O)O)cc1,-8%,16µM*,-5%,-5%,-5%,-6%
O=C(CN1CCN(C(c2ccccc2)c2ccccc2)CC1)N1CCOCC1,-12%,-3%,5%,-4%[46.1 µM],0%,4%
CCOC(=O)c1c(C)sc(-c2c(-c3ccccc3)[nH]c3[nH]c(=O)[nH]c(=O)c23)c1O,nt,nt,6.3µM*[quencher],nt,4%,?
O=C(NC1CC1)c1ccc2c(c1)ncn2C1CCCC1,?,14µM*,1%,-2%[46.1 µM],-4%,-3%
O=C(NCCCn1ccnc1)/C(=C/c1ccco1)NC(=O)c1ccco1,nt,nt,-6%,12%,-2%,-8%
CN(C)c1ccc(/C=N/NC(=O)CCc2c[nH]c3ccccc23)cc1,?,nt,?,-3%,6%,8.9µM*
C[C@@H](C(=O)O)[C@H]1C[C@]1(C)[C@H](NC(=O)OCc1ccccc1)c1ccccc1,7.1µM*,-6%,9%,5%,8%,16%
CC(=O)c1cc(F)c(N2CCN(C(=O)Cc3ccccc3)CC2)cc1C,8.9µM*,22µM*,0%,-14%[46.1 µM],8%,8%
O=C1C(=O)N(Cc2cccnc2)C(c2ccccn2)/C1=C(/O)c1ccc(Br)cc1 (stereo not drawn),7%,-5%,-7%,15%[46.1 µM],-2%,-13%
CCOC(=O)c1cccc(NS(=O)(=O)c2cc(-c3cnc(C4CC4)o3)ccc2C)c1,nt,nt,-25%,nt,10%,5%
CCOC(=O)c1[nH]c(C)c(CCC(=O)Nc2cccc(SC)c2)c1C,nt,nt,-29%,nt,1%,-8%
Cc1ccccc1-n1c(SCC(=O)Nc2ccccc2)nc2nc3c(cc2c1=O)CCCC3,7.9µM*,-6%,-13%,-21%[46.1 µM],-7%,-9%
